# Measurements reported in PubChem BioAssay (EPA / NIEHS).
# Calls of active or inactive are those of the source. How the source made its calls: active means hit-call score of the fitted dose curve at least 0.9, where 1 is the maximum; inactive means score below 0.9.
# Read-out: Collagen III, COL3A1 (gene 1281)
# Test: BSK_MyoF_CollagenIII: BioMAP Diversity Plus: MyoF Assay for Collagen III Biomarker Activity (AID 2284239)
# Conditions: primary human lung fibroblasts
# Method: BSK_MyoF is a cell-based, multiplexed-readout assay that uses lung fibroblasts, […], with measurements taken at 24 hours after chemical dosing in a microplate: 96-well plate.BSK_MyoF_CollagenIII is an assay component measured in the BSK_MyoF assay. It measures Collagen III antibody related to regulation of gene expression using ELISA technology.Data from the assay component BSK_MyoF_CollagenIII was analyzed at the endpoint, BSK_MyoF_CollagenIII, in the positive analysis fitting direction relative to DMSO as the negative control and baseline of activity. Using a type of binding reporter, gain or loss-of-signal activity can be used to understand protein changes. To generalize the intended target to other relatable targets, this assay endpoint is annotated to the 'cell adhesion molecules' intended target family, where the subfamily is 'collagen'.
# The levels of cell surface (or secreted, indicated by the prefix "s") biomarker endpoints were measured by ELISA. Overt cytotoxicity to cells in confluent adherent cultures (all systems other than the BT system) was assessed by measuring total protein levels using sulforhodamine B (SRB) staining in parallel cultures at the time of biomarker measurements, indicated as SRB endpoints. For proliferation assays for adherent cell types, individual cell types are cultured at sub-confluence and relative cell numbers quantified by SRB staining at time points optimized for each system (48 h: 3C and CASM3C systems; 72 h: BT and HDF3CGF systems; 96 h: SAg system). SRB was performed by staining cells with 0.1% SRB after fixation with 10% TCA and reading wells at 560 nm.Viability and proliferation of PBMC (T cells) was quantified by Alamar Blue reduction for the SAg and BT systems. For PBMC viability (referred to as PBMC Cytotoxicity within the assay endpoint names), cells were plated (75,000/well in a 96-well plate) and then chemical samples added for 1 h before addition of activators, SEB and TSST-1 (20 ng/mL final concentration each). Cells were incubated for 90 h. Then, Alamar Blue (20 uL/well) (Invitrogen, Cat DAL1100) was added for 6 h, and the plates were read with a fluorescence microplate reader at 546/580 nm (excitation/emission). For PBMC proliferation, cells were plated and activated as above but incubated for only 16 h prior to addition of Alamar Blue. Plates were read after 6 h.
Compound,outcome,AC50
C=C(C)[C@H]1CC=C(C)C(=O)C1,inactive,–
O=C1OC2(c3ccccc31)c1ccc(O)c(Br)c1Oc1c2ccc(O)c1Br,–,20 µM (active)
O=C1OC[C@H](Cc2cccc(O)c2)[C@H]1Cc1cccc(O)c1,inactive,–
O=C1c2ccccc2C(=O)c2c(O)ccc(O)c21,inactive,–
CN(c1nccc(=O)[nH]1)C1CCN(c2nc3ccccc3n2Cc2ccc(F)cc2)CC1,inactive,–
COc1ccc(OC)c(N=Nc2c(O)ccc3ccccc23)c1,–,10.4 µM (active)
CC=Cc1ccc(OCC)c(O)c1,inactive,–
C=C(C)C(=O)OCCOCCOCCOC(=O)C(=C)C,inactive,–
CC(C)(N=C=O)c1cccc(C(C)(C)N=C=O)c1,inactive,–
Oc1c(Cl)cc(Cl)c(Cl)c1Cc1c(O)c(Cl)cc(Cl)c1Cl,–,6.62 µM (active)
CS(=O)(=O)c1ccc(C2=C(c3ccccc3)C(=O)OC2)cc1,inactive,–
CC(C)(C)CC(C)(C)c1ccc(OCCOCC[N+](C)(C)Cc2ccccc2)cc1,–,7.02 µM (active)
Clc1cc(Cl)c(-c2c(Cl)c(Cl)cc(Cl)c2Cl)cc1Cl,–,12.4 µM (active)
CC(=O)c1c(C)c([N+](=O)[O-])c(C(C)(C)C)c([N+](=O)[O-])c1C,inactive,–
CC(=O)Nc1ccc(C(=O)CCl)cc1,–,20 µM (active)
CN(C)C(=O)Nc1ccc(Oc2ccc(Cl)cc2)cc1,inactive,–
CC1(C)C2=CCCC(C)(C)[C@]23CC[C@H]1C3,–,39 µM (active)
CC(=O)C1(C)CC2=C(CCCC2(C)C)CC1C (stereo not drawn),–,26 µM (active)
Cc1cc(CCC(=O)OCCOCCOCCOC(=O)CCc2cc(C)c(O)c(C(C)(C)C)c2)cc(C(C)(C)C)c1O,inactive,–

Compound,outcome,AC50
CCCCN(CCCC)C(=O)N(CCCC)CCCC,–,8.12 µM (active)
CCCCOC(=O)CCCCCCCC(=O)OCCCC,inactive,–
CCC(C)c1cc([N+](=O)[O-])cc([N+](=O)[O-])c1OC(=O)OC(C)C (stereo not drawn),–,11.5 µM (active)
CC(C=O)Cc1ccc(C(C)(C)C)cc1 (stereo not drawn),inactive,–
CCN(CC)C(=O)N(CC)CC,inactive,–
C[C@@H]1CCN(C(=O)[C@H](CCCN=C(N)N)NS(=O)(=O)c2cccc3c2NC[C@H](C)C3)[C@@H](C(=O)O)C1,inactive,–
COc1cc(Cl)c(OC)cc1N,inactive,–
C1=CC2C3C=CC(C3)C2C1 (stereo not drawn),inactive,–
CCCCCC(C=O)=Cc1ccccc1,inactive,–
CCCCCCCCCCCCCCCC(=O)OC/C=C(C)/C=C/C=C(C)/C=C/C1=C(C)CCCC1(C)C,inactive,–
c1ccc(CCc2ccccc2)cc1,–,26.9 µM (active)
c1ccc2cc(Nc3ccc(Nc4ccc5ccccc5c4)cc3)ccc2c1,–,4.82 µM (active)
C=C(C)C(=O)OCC(CC)(COC(=O)C(=C)C)COC(=O)C(=C)C,–,29.3 µM (active)
C=C(C)C(=O)OCCOCCOCCOCCOC(=O)C(=C)C,inactive,–
c1ccc(Oc2ccccc2)cc1,inactive,–
IC(I)I,inactive,–
CN(C)C(=S)SC(=S)N(C)C,–,19.9 µM (active)
COc1ccc(CCN2CCC(Nc3nc4ccccc4n3Cc3ccc(F)cc3)CC2)cc1,–,6.52 µM (active)
CSCCC=O,inactive,–
